The nature of test [1]: Quantitative High-Throughput drug screen in 47 multiple myeloma cell lines against the NCATS MIPE library collection: U266_ATCC cell viability assay (AID 1919864). Further: nearly all actives have a fitted effect of over 35% in size.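 On viability (% of DMSO control): 0% = media-only wells without cells and 100% = DMSO-only wells.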 The method, boiled down: (§1)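 Readout: median RLU from CellTiter-Glo after 5 min at room temperature. Preceding step was 48 h drug treatment of 500 cells/well at 37 °C, 5% CO2, with DMSO-only and media-only control wells.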

The nature of test [2]: Quantitative High-Throughput drug screen in 47 multiple myeloma cell lines against the NCATS MIPE library collection: XG6_PLB cell viability assay (AID 1919865). Further: nearly all actives have a fitted effect of over 40% in size. Put shortly:
as §1

A short description of test [3]: Quantitative High-Throughput drug screen in 47 multiple myeloma cell lines against the NCATS MIPE library collection: XG1_PLB cell viability assay (AID 1919866). Further: nearly all actives have a fitted effect of over 35% in size. Put shortly: as §1
Test [4] can be described thus: Quantitative High-Throughput drug screen in 47 multiple myeloma cell lines against the NCATS MIPE library collection: VP6_DJ cell viability assay (AID 1919867). Further: nearly all actives have a fitted effect of over 40% in size. Put shortly: as §1
Test [5] is described as follows: Quantitative High-Throughput drug screen in 47 multiple myeloma cell lines against the NCATS MIPE library collection: UTMC2_PLB cell viability assay (AID 1919868). Further: nearly all actives have a fitted effect of over 55% in size.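 On viability (% of DMSO control): 100% = DMSO-only wells and 0% = media-only wells without cells.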 The following applies: CellTiter-Glo ATP luminescence, 48 h; viability (% of DMSO control): at 45.8 µM (top of the series). Put shortly:
as §1

Test [6] is described as follows: Quantitative High-Throughput drug screen in 47 multiple myeloma cell lines against the NCATS MIPE library collection: PE2_PLB cell viability assay (AID 1919869). Further: nearly all actives have a fitted effect of over 35% in size. Put shortly: as §1
Test [7] is described as follows: Quantitative High-Throughput drug screen in 47 multiple myeloma cell lines against the NCATS MIPE library collection: PCM6_Riken cell viability assay (AID 1919870). Further: nearly all actives have a fitted effect of over 30% in size. Put shortly: as §1
A short description of test [8]: Quantitative High-Throughput drug screen in 47 multiple myeloma cell lines against the NCATS MIPE library collection: RPMI8226_ATCC cell viability assay (AID 1919871). Further: nearly all actives have a fitted effect of over 30% in size. Put shortly:
as §1

Test [9] can be described thus: Quantitative High-Throughput drug screen in 47 multiple myeloma cell lines against the NCATS MIPE library collection: OPM2_DSMZ cell viability assay (AID 1919872). Further: nearly all actives have a fitted effect of over 30% in size. Put shortly: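 Steps: seed 500 cells per well; pin-transfer MIPE 4.0 library; incubate 48 h at 37C, 5% CO2, humidified; add CellTiter-Glo, 5 min room temperature; read luminescence.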
A short description of test [10]: Quantitative High-Throughput drug screen in 47 multiple myeloma cell lines against the NCATS MIPE library collection: KMS11_JCRBsus cell viability assay (AID 1919873). Further: nearly all actives have a fitted effect of over 50% in size. Put shortly:
as §1

Records with an inconclusive call do not appear. Activity calls are given as the source filed them. The call rests on the fitted dose curve; in most records, active means well fitted cell-killing curve with a large enough effect; inconclusive means small, poorly fitted or top-dose-only effect, or effect the other way; inactive means no such curve, though single readings can be large or run the other way.
Potency means the concentration at half of the fitted maximal effect.

With `C[C@H](NCc1ccc(OCc2cccc(F)c2)cc1)C(N)=O`, the Potency in test [1] is 7430 nM (active); in test [2] it was 1660 nM (active); in test [3] it was 3720 nM (active); in test [4] it was 2350 nM (active); in [5], 1180 nM (active); in [6] it was 2090 nM (active). Besides, the Potency was 2090 nM (active) in [7], 16600 nM (active) in test [8], 11800 nM (active) in test [9] and 7430 nM (active) in [10].

Regarding `O=C(O)C=Cc1ccc(Cn2ccnc2)cc1`, the Potency result in test [1], in [2], in test [3], in test [4], in test [5] and in test [6] was “inactive” each time. Besides, the Potency result in [7], in test [8] and in test [9] was “inactive” in each case.

With `CCc1ccc(C(=O)Nc2cc(CN3CCN(C)CC3)cc(C(F)(F)F)c2)cc1C#Cc1cnc2ccnn2c1`, the Potency in [1] was 18700 nM (active); in test [2], 4180 nM (active); in test [3], 4690 nM (active); in [4], 9350 nM (active); in test [5], 11800 nM (active); in test [6] it was 4690 nM (active). Besides, the Potency is 3720 nM (active) in [7], 20900 nM (active) in [8], 14800 nM (active) in [9] and 4690 nM (active) in test [10].

Regarding `COc1cccc2c1C(=O)c1c(O)c3c(c(O)c1C2=O)C[C@@](O)(C(=O)CO)C[C@@H]3O[C@H]1C[C@H](N)[C@H](OC2CCCCO2)[C@H](C)O1` (stereo partly drawn), the Potency was 2350 nM (active) in [1]; 662 nM (active) in [2]; 1870 nM (active) in test [3]; 5260 nM (active) in test [4]; 166 nM (active) in test [5]; 1180 nM (active) in [6]. The Potency in [7] was 1320 nM (active); in test [8], 7430 nM (active); in test [9] it was 16600 nM (active); in test [10], 2640 nM (active).

With `CC(C(C)N1CC(=O)NC(=O)C1)N1CC(=O)NC(=O)C1` (stereo not drawn), the Potency entry in test [1], in test [2], in test [3], in [4], in test [6] and in test [7] was “inactive” throughout. For the same compound, the Potency result in test [8], in test [9] and in [10] was “inactive” each time. Besides, the Potency in test [5] was 526 nM (active).

With `CN[C@@H]1C[C@H]2O[C@@](C)([C@H]1OC)n1c3ccccc3c3c4c(c5c6ccccc6n2c5c31)C(=O)N[C@H]4O`, the Potency in test [1] is 1050 nM (active); in test [2], 83.3 nM (active); in [3], 148 nM (active); in test [4], 46.9 nM (active); in test [5], 148 nM (active); in [6], 118 nM (active). For the same compound, the Potency in test [7] was 148 nM (active); in test [8] it was 2090 nM (active); in test [9], 1050 nM (active); in [10] it was 264 nM (active).

Consider `CC(C=CC1=C(C)CCCC1(C)C)=CC=CC(C)=CC(=O)Nc1ccc(O)cc1`, for which the Potency in [1] is 38200 nM (active); in [2], 13600 nM (active); in test [3], 15200 nM (active); in [4], 12100 nM (active); in test [5], 15200 nM (active); in [6] it was 12100 nM (active). The Potency was 13600 nM (active) in test [7], 24100 nM (active) in [8], 17100 nM (active) in test [9] and 19100 nM (active) in [10].

Turning to `C=CC(=O)Nc1cccc(Nc2nc(NC3CCC(N(C)C)CC3)nc3c2ncn3C(C)C)c1` (stereo not drawn), the Potency was 296 nM (active) in test [1]; 16.6 nM (active) in test [2]; 105 nM (active) in [3]; 235 nM (active) in [4]; 132 nM (active) in [5]; 209 nM (active) in test [6]. Further, the Potency was 209 nM (active) in [7], 1050 nM (active) in [8], 1870 nM (active) in test [9] and 372 nM (active) in [10].

With `CN(CC(=O)N(Cc1ccc(C2CCCCC2)cc1)c1ccc(C(=O)O)c(O)c1)S(=O)(=O)c1c(F)c(F)c(F)c(F)c1F`, the Potency is 13200 nM (active) in test [1]; 4690 nM (active) in test [2]; 4690 nM (active) in [3]; 8330 nM (active) in [4]; 3320 nM (active) in [6]; 6620 nM (active) in test [7]. Also, the Potency in test [8] and in test [9] was 23500 nM (active) in each case. In addition, in test [5], the viability (% of DMSO control) is 77% (active).

Turning to `Cc1ncc(-c2ccnc(Nc3ccc(S(C)(=O)=O)cc3)n2)n1C(C)C`, the Potency in test [1] is 3320 nM (active); in test [2], 1870 nM (active); in test [3] it was 1480 nM (active); in test [4], 1870 nM (active); in test [5] it was 3320 nM (active); in test [6] it was 2350 nM (active). For the same compound, the Potency in test [7] is 743 nM (active); in [8] it was 5900 nM (active); in test [9], 3720 nM (active); in test [10] it was 2090 nM (active).

For `C[C@H](NCc1ccc2c(c1)nc(NC(=O)c1ccc(-c3cn[nH]c3)s1)n2CCc1ccccc1)C(C)(C)C`, the Potency in [1] was 1480 nM (active); in test [2], 935 nM (active); in test [3], 743 nM (active); in test [4], 526 nM (active); in [5], 935 nM (active); in test [6] it was 1050 nM (active). The Potency was 418 nM (active) in test [7], 2960 nM (active) in test [8], 2090 nM (active) in test [9] and 590 nM (active) in test [10].

As to `Cc1noc(-c2ccc(CSCCC(=O)O)cc2)c1NC(=O)OC(C)c1ccccc1Cl` (stereo not drawn), the Potency result in test [1], in [2], in test [3], in [4], in test [5] and in test [6] was “inactive” throughout. Moreover, the Potency result in [7], in test [8], in [9] and in test [10] was “inactive” each time.

Values taken from PubChem BioAssay (NCATS).
